# Reference: ChEMBL document CHEMBL3433997, “St. Jude Leishmania screening dataset” (2016)
# Assays:
# Assay type in all cases: functional
# [1] = target: Solute carrier family 2, facilitated glucose transporter member 1 (Homo sapiens) (UniProt P11166); assay: ST_JUDE_LEISH: Cytotoxicity at 2uM final concentration against transgenic Leishmania Mexicana promastigotes LmGLUT1 that are glucose transport deficient and complemented with the human glucose transporter GLUT1. Activity is measured by DNA content using SYBR green in vitro
# Chain of Solute carrier family 2, facilitated glucose transporter member 1 (Homo sapiens) (P11166 whole entry): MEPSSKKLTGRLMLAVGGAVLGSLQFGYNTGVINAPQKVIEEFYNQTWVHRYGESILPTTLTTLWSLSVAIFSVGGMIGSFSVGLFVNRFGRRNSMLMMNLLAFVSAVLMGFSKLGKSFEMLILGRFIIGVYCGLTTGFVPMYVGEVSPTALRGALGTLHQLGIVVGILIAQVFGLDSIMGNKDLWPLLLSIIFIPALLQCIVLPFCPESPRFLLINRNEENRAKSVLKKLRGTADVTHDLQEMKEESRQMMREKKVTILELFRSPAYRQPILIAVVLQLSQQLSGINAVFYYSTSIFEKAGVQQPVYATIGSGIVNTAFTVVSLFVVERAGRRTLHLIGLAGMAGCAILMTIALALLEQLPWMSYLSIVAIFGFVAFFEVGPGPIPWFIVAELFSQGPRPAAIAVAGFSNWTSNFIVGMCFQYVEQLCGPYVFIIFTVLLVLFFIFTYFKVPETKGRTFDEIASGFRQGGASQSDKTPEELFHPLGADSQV
# [2] = target: Hexose transporter 1 (Plasmodium falciparum) (UniProt O97467); assay: ST_JUDE_LEISH: Cytotoxicity at 2uM final concentration against transgenic Leishmania Mexicana promastigotes LmPfHT that are glucose transport deficient and complemented with the Plasmodium falciparum hexose transporter. Activity is measured by DNA content using SYBR green in vitro
# [3] = target: Glucose transporter (Leishmania mexicana) (UniProt O61059); assay: ST_JUDE_LEISH: Cytotoxicity at 2uM final concentration against transgenic Leishmania Mexicana promastigotes LmGT2 that are glucose transport deficient and complemented with the L. Mexicana glucose transporter 2. Activity is measured by DNA content using SYBR green in vitro
SMILES,inhibition [1] [%],inhibition [2] [%],inhibition [3] [%]
Fc1ccc2[nH]c(-c3cccc(-c4ccc(CNCC5CCCO5)cc4)c3)nc2c1 (configuration not stated),1.13,-3.6,-1.42
CC(C)(C)c1cc(C(=O)N2CCN(c3ncnc4ccsc34)CC2)n(Cc2ccccc2)n1,4.27,4.01,2.2
Cc1nc2ccc3ccc(CNc4ccc(C(=O)CC(CCC(=O)O)C(=O)O)cc4)cc3c2c(=O)[nH]1 (configuration not stated),-0.57,-1.01,-0.36
O=C(Nc1cccc(C(F)(F)F)c1)NC1CCN(c2ccnc3ccccc23)CC1,5.82,5.09,2.7
FC(F)c1nc2ccccc2n1-c1nc(N2CCOCC2)nc(N2CCOCC2)n1,2.11,2.9,3.12
CCOc1ccccc1CON1C(N)=NC(N)=NC1(C)C,4.48,3.69,7.54
COc1cc(OC)cc(C(=O)Nc2nc(-c3ccccn3)cs2)c1,7.32,14.4,7.57
Cc1cc(Nc2cccc(C(F)(F)F)c2)nc(N)n1,0.43,0.91,1.19
Cc1cc(-c2nc3cncc(-c4cccc(CN5CCCC5Cc5cccnc5)c4)c3n2C)nn1C (configuration not stated),-1.04,-2.01,-0.34
CCc1ccc(C2=Nn3c(nnc3-c3cccs3)SC2)cc1,2.35,1.1,-0.08
CN(C)c1ccc(CN2CCCCC(NC(=O)c3cc(-c4ccccc4Cl)cs3)C2)cc1 (configuration not stated),2.84,2.86,4.6
Cc1noc(NC(=O)c2sc3ccccc3c2O)c1C,1.04,0.61,-0.8
Cc1cc2ncn(-c3nccc(NCc4ccc(F)cc4)n3)c2cc1C,-0.72,-1.37,-0.57
CC(C)c1sc(N2CCN(C)CC2)nc1C(=O)Nc1cccc2c1CCCC2,0.42,1.67,1.79
CC(=O)Oc1c(C2CCN(CCCCNC(=O)c3ccc(NC(=O)c4ccc(Cl)cc4)cc3)CC2)ccc2ccccc12,3.43,3.63,4.42
N=C(N)c1cc(Br)cc(NC(=O)Nc2cc(Br)cc(C(=N)N)c2)c1,2.46,2.44,3.14
COc1cc2ncnc(Nc3ccc4nc(-c5ccccc5)[nH]c4c3)c2cc1OC,4.22,3.9,2

SMILES,inhibition [1] [%],inhibition [2] [%],inhibition [3] [%]
O=C(N[C@@H](Cc1ccccc1)CN1CCC(Oc2ccc(F)cc2)CC1)c1ccc(OCCCN2CCCCC2)cc1,30.5,10.5,13.4
C=CCc1cc(SC)ccc1Oc1ccc(N)cc1,1.84,2.06,1.08
O=C(/C=C/c1ccc(Cl)c(Cl)c1)NCCCCCN1CCC(NS(=O)(=O)c2cc(Cl)cc(Cl)c2)CC1,3.59,3.03,3.19
O=C(NC1CC1)c1ccc(N2CCC(COc3cccc(F)c3)CC2)nc1,5.26,4.16,6.94
CCNc1cc(C(=O)N[C@@H](Cc2cccc(F)c2)[C@H](O)CNC(C)CCCC(C)C)cc(N2CCCCS2(=O)=O)c1 (some centres not stated),1.15,2.92,1.42
O=C(/C=C/c1cccc(Br)c1)NCCCCCN1CCC(c2c[nH]c3ccccc23)CC1,3.71,2.1,5.42
Cc1ccnc(Nc2nc(-c3ccccn3)cs2)c1,10.1,22.4,-2.74
CC(C)Cn1c(Sc2ccc(C#N)c([N+](=O)[O-])c2)nnc1-c1cccc(Cl)c1,12.7,12.4,9.62
COc1ccc(COc2cc(NCCCN)nc3ccccc23)cc1,4.66,6.16,4.46
Cc1cccc2nc(-c3ccc(-c4ccc(CN5CCN(C6CCN(C)CC6)CC5)cc4)cc3)[nH]c12,1.22,1.31,-0.53
NC1=NC(c2ccccc2)(c2ccccc2)C(=O)N1Cc1ccc(-c2cccnc2)cc1,2.71,1.53,0.52
CC(=NNC(S)=NCc1ccco1)c1ccccn1,1.7,1.81,1.16
Cc1cccc2nc(-c3ccc(-c4cccc(NC(=O)C(C)CN5CCN(C)CC5)c4)cc3)[nH]c12 (configuration not stated),3.33,0.81,5.85
O=C(N[C@@H](Cc1cc(F)cc(F)c1)[C@H](O)CNCc1cccc(C(F)(F)F)c1)c1cc(C2CCCC2)cc(N2CCCC2=O)c1,1.51,1.51,1.95
O=[N+]([O-])c1ccc(-n2nc(Cc3ccccc3)n(Cc3cccc(F)c3)c2=S)c(C(F)(F)F)c1,2.84,3.14,-0.25
COc1ccc2nccc([C@@H](O)CN3CCC(NCc4cc5ccccc5[nH]4)CC3)c2c1,17,23.5,4.85
O=C(NCCCCN1CCC(c2ccc3c(c2OCCCO)CCCC3)CC1)c1ccc(-c2ccc(C(F)(F)F)cc2)c(CO)c1,-0.96,-0.59,-0.61
